Assay [1] concerns the target Glutathione peroxidase 1 (Homo sapiens) (UniProt P07203). Nature of the assay: Primary qHTS Assay for Inhibitors of Recombinant Selenoprotein Glutathione Peroxidase 1 (GPX1) (AID 1845191). Further: nearly all actives have a fitted effect of over 65% in size. On activity, negative = inhibition: on the % scale 0 is the no-effect control and ±100 the full control effect. The method in brief:
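GR-coupled assay: compounds preincubated 30 min at room temperature with GPX1, then reaction started with CHP; final 10 nM GPX1, 1 mM GSH, 0.5 mM CHP, 0.5 mM NADPH, 100 nM GR, 0.01% BSA, pH 7.5 Tris buffer. NADPH fluorescence (340/450 nm) read at 0 and 15 min.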

The target of assay [2] is Phospholipid hydroperoxide glutathione peroxidase GPX4 (Homo sapiens) (UniProt P36969). Kind of assay: Primary qHTS Assay for Inhibitors of Recombinant Selenoprotein Glutathione Peroxidase 4 (GPX4) (AID 1845192). Further: nearly all actives have a fitted effect of over 65% in size. On activity change, negative = inhibition: series mostly up to about 50 µM; on the % scale 0 is the no-effect control and ±100 the full control effect. The method in brief:
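GR-coupled assay: recombinant GPX4 preincubated 30 min with compound at room temperature; final 200 nM GPX4, 1 mM GSH, 0.5 mM cumene hydroperoxide, 0.5 mM NADPH, 100 nM GR, 0.01% BSA, pH 7.5 Tris. NADPH fluorescence (340/450 nm) read at 0 and 15 min.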

Assay [3] concerns the target Luciferin 4-monooxygenase (Photinus pyralis) (UniProt P08659). Kind of assay: Primary firefly luciferase (FLuc) qHTS assay for identification of artifact compounds. (AID 1845220). Further: nearly all actives have a fitted effect of over 60% in size. Further: potency means the concentration at half of the fitted maximal effect.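 On activity change, negative = inhibition: series mostly up to about 54 µM; plate controls were DMSO vehicle for no effect and no enzyme for full effect.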 The method in brief: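 Enzymatic FLuc inhibition assay: compounds pre-exposed to luciferin/ATP (10 uM each) for 15 min, then purified P. pyralis enzyme at 10 nM added. Read-out: luminescence at 5 min.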

Assay [4] in a line: Primary fluorescence-based thiol-reactive (MSTI) qHTS assay for identification of artifact compounds. (AID 1845221). Further: nearly all actives have a fitted effect of over 65% in size. Further: potency means the concentration at half of the fitted maximal effect.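 On activity change, negative = thiol reactive: series mostly up to about 54 µM; thiol-reactive compounds lower the probe fluorescence signal.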 Summed up: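 One-hour, room-temperature, dark incubation of compound with 4 uM MSTI in PBS (pH 7.4, 2% DMSO) precedes a fluorescence read at 525 nm excitation, 598 nm emission; Hill-equation fitting yields concentration-response values.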
Assay [5] deals with Nanoluciferase (engineered Oplophorus gracilirostris luciferase). Kind of assay: Primary Nanoluciferase (NLuc) qHTS assay for identification of artifact compounds. (AID 1845222).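 Further: NLuc secreted into diluted conditioned medium of S16 cells; series mostly up to about 54 µM; 0% = DMSO and -100% = no enzyme.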 Summed up:
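S16 cell supernatant NLuc, 1:55; cpds qHTS; 15 min RT dark; Nano-Glo substrate 1:100, 5 min; luminescence; Hill fit of % inhibition.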

Assay [6] in a line: Primary redox qHTS assay for identification of artifact compounds. (AID 1845223).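 Further: 0% = DMSO and 100% = reference compound.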 Summed up: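 Amplex Red (25 uM) and HRP (250 mU/mL) in HBSS, with compounds for 15 min, then 250 uM DTT for 30 min, room temperature, dark. Fluorescence 525/598 nm read; normalized to DMSO and 10 uM DA3003; Hill fit.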

Unmarked numbers belong to inactive results. Records with an inconclusive call do not appear. The source made the active and inactive calls. The call rests on the fitted dose curve; in most records, active means well fitted curve in the direction sought with a large enough effect; inconclusive means small, poorly fitted or top-dose-only effect, or another doubt; inactive means no such curve, though single readings can be large; an effect the other way counts as inactive or inconclusive.

Sequence of Glutathione peroxidase 1 (Homo sapiens) (P07203 whole entry, looked up): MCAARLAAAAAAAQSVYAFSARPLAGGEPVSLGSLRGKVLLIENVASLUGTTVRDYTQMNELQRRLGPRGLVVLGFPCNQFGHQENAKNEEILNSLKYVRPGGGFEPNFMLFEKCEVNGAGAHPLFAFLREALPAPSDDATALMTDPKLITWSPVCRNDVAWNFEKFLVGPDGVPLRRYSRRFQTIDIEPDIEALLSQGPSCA
Sequence of Phospholipid hydroperoxide glutathione peroxidase GPX4 (Homo sapiens) (P36969 whole entry, looked up): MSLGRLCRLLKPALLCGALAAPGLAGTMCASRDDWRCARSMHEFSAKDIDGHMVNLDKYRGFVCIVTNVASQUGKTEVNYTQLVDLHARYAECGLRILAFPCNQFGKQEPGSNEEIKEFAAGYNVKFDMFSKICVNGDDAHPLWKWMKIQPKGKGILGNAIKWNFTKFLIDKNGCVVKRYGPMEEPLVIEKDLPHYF

Turning to `CC1=C2CC(O)(C(C)(C)O)C(O[C@@H]3O[C@H](CO)[C@@H](O)[C@H](O)[C@H]3O)CC(C)C2CC1=O` (some centres not stated), the Potency result in assay [1], in assay [2], in assay [3], in assay [5] and in assay [6] was “inactive” in each case. Besides, in assay [4], the Potency was 3.67 µM (active).
`C[C@@H]1O[C@@H](O[C@H]2[C@H](O[C@H]3[C@H](O[C@H]4CC[C@@]5(C)C(CC[C@]6(C)C5CC=C5[C@@H]7CC(C)(C)C[C@@H](O)[C@]7(C)CC[C@]56C)[C@@]4(C)CO)O[C@H](C(=O)O)[C@@H](O)[C@@H]3O)O[C@H](CO)[C@H](O)[C@@H]2O)[C@H](O)[C@H](O)[C@H]1O` (some centres not stated): the Potency entry in assay [1] and in assay [2] was “inactive” each time. For the same compound, the activity change, negative = inhibition in assay [3] is 0.671% [at 11.6 µM]. Moreover, in assay [4], the activity change, negative = thiol reactive is 67.3% [at 11.5 µM]. In addition, in assay [5], the activity, negative = inhibition was 4.57% [at 11.6 µM]. Besides, in assay [6], the redox activity (% of DA3003) is 10.7% [at 11.5 µM].
In the case of `NC(=O)[C@H](Cc1ccccc1)NC(=O)[C@H](CCCN=C(N)N)NC(=O)C12CC3CC(CC(C3)C1)C2`, the Potency result in assay [1] and in assay [2] was “inactive” each time. The activity change, negative = inhibition in assay [3] is 0.126% [at 11.6 µM]. The activity change, negative = thiol reactive in assay [4] was 37.2% [at 11.5 µM]. For the same compound, in assay [5], the activity, negative = inhibition was 3.23% [at 11.6 µM]. In addition, the redox activity (% of DA3003) in assay [6] is -2.26% [at 11.5 µM].
Regarding `COC(=O)C1=CO[C@@H](O[C@@H]2O[C@H](CO)[C@@H](O)[C@H](O)[C@H]2O)[C@H]2[C@@H]1C=C[C@]21C=C([C@H](C)OC(=O)/C=C/c2ccc(O[C@@H]3O[C@H](CO)[C@@H](O)[C@H](O)[C@H]3O)cc2)C(=O)O1`, the Potency result in assay [1], in assay [2], in assay [3], in assay [4], in assay [5] and in assay [6] was “inactive” in each case.
With `COC(=O)C1=CO[C@@H](O[C@@H]2O[C@H](CO[C@@H]3O[C@H](CO)[C@@H](O)[C@H](O)[C@H]3O)[C@@H](O)[C@H](O)[C@H]2O)[C@@H]2C(CO)=CC[C@H]12`, the Potency entry in assay [1], in assay [2], in assay [3], in assay [4], in assay [5] and in assay [6] was “inactive” throughout.
Turning to `C/C=C(\C)C(=O)OC[C@H]1O[C@@H](O[C@H]2[C@@H](O[C@H]3O[C@H](CO)[C@@H](O)[C@H](O)[C@H]3O[C@@H]3O[C@H](CO)[C@@H](O)[C@H](O)[C@H]3O)O[C@H](COC(=O)/C(C)=C/C)[C@@H](O)[C@@H]2O)[C@H](O)[C@@H](O)[C@@H]1O`, the Potency entry in assay [1] and in assay [2] was “inactive” each time. Also, the activity change, negative = inhibition in assay [3] was 3.78% [at 11.6 µM]. In assay [4], the activity change, negative = thiol reactive was -18.3% [at 11.5 µM]. Also, the activity, negative = inhibition in assay [5] is -0.032% [at 11.6 µM]. Besides, in assay [6], the redox activity (% of DA3003) is -4.48% [at 11.5 µM].
`CCNC(=O)OC1CCN(c2nncc3cc(OC)c(OC)cc23)CC1`: the Potency entry in assay [1], in assay [2], in assay [3], in assay [4], in assay [5] and in assay [6] was “inactive” in each case.
Consider `C=C1CC[C@H]2[C@@](C)(CCC(O)[C@@]2(C)CO)[C@@H]1/C=C/C(=C\C(=O)O)C(=O)O` (some centres not stated), for which the Potency entry in assay [1], in assay [2], in assay [3], in assay [5] and in assay [6] was “inactive” in each case. Further, the Potency in assay [4] is 5.21 µM (active).
Regarding `C=C1CC[C@@H]2C(C)(C)CCC[C@@]2(C)[C@@H]1CC/C(=C/C(=O)OC)COC(C)=O`, the Potency result in assay [1], in assay [2], in assay [3], in assay [4], in assay [5] and in assay [6] was “inactive” throughout.
As to `O=C(O)CC(CCc1ccccc1)OC1OC(CO)C(O)C(O)C1O` (configuration not stated), the Potency result in assay [1], in assay [2], in assay [3], in assay [5] and in assay [6] was “inactive” each time. Moreover, the Potency in assay [4] is 5.21 µM (active).
Turning to `CC1(C)CCC2(C(=O)O)C(O)CC3(C)C(=CCC4C5(C)CCC(OC6OC(CO)C(O)C(O)C6OC6OC(CO)C(O)C(O)C6OC6OCC(O)(CO)C6O)C(C)(C)C5CCC43C)C2C1` (configuration not stated), the Potency entry in assay [1] and in assay [2] was “inactive” throughout. Also, the outcome in assay [3] is “inactive [at 11.6 µM]”. Also, the activity change, negative = thiol reactive in assay [4] was 154% [at 11.5 µM]. Further, the activity, negative = inhibition in assay [5] is 1.68% [at 11.6 µM]. Also, the redox activity (% of DA3003) in assay [6] is 17% [at 11.5 µM].
Take `CC(C)=CCc1c(O)cc2oc3cc(C)cc(O)c3c2c1C`: the Potency entry in assay [1], in assay [2], in assay [5] and in assay [6] was “inactive” each time. In addition, the values for the Potency in assay [3] and in assay [4] were 12 µM (active) and 4.74 µM (active), respectively.
With `CNc1nc(Cc2ccccc2)nc2c1CCNC[C@@H]2C`, the Potency result in assay [1], in assay [2], in assay [3], in assay [4], in assay [5] and in assay [6] was “inactive” in each case.
On to `CC1(C)CCC[C@@]2(C)[C@H]1[C@H](O)C=C(CO)[C@]2(O)CO`, for which the Potency entry in assay [1], in assay [2], in assay [3], in assay [4], in assay [5] and in assay [6] was “inactive” in each case.
Take `C/C(=C\CO)CC/C=C(\C)C(=O)O[C@@H]1O[C@H](CO)[C@@H](O)[C@H](O)[C@H]1O`: the Potency entry in assay [1], in assay [2], in assay [3], in assay [4], in assay [5] and in assay [6] was “inactive” in each case.
Take `CC(=O)OC1C(O)/C(C)=C\C2C(OC(=O)c3ccccc3)C(C)CC2(OC(C)=O)C(OC(C)=O)C(C)/C=C/C(C)(C)C1OC(C)=O` (configuration not stated): the Potency entry in assay [1], in assay [2], in assay [3], in assay [4], in assay [5] and in assay [6] was “inactive” in each case.
Turning to `CC1(C)CC(NC(=O)C(=O)Nc2ccc(Cl)cc2)CC(C)(C)N1`, the Potency entry in assay [1], in assay [2], in assay [3], in assay [4], in assay [5] and in assay [6] was “inactive” in each case.

(Values after PubChem BioAssay (NCATS).)
